ChEMBL document CHEMBL1961873, “Compounds: GSK PKIS; Assays: Nanosyn kinase panel” (2012)

What was measured:
[1] = biological target: Casein kinase I isoform gamma-2 (Homo sapiens) (UniProt P78368); details: at 1 µM
[2] = biological target: Casein kinase I isoform gamma-3 (Homo sapiens) (UniProt Q9Y6M4); details: at 0.1 µM
[3] = biological target: Casein kinase I isoform gamma-3 (Homo sapiens) (UniProt Q9Y6M4); details: at 1 µM
[4] = biological target: Cyclin-dependent kinase 1 (Homo sapiens) (UniProt P06493); details: at 0.1 µM
[5] = biological target: Cyclin-dependent kinase 1 (Homo sapiens) (UniProt P06493); details: at 1 µM
[6] = biological target: Cyclin-dependent kinase 2 (Homo sapiens) (UniProt P24941); details: at 0.1 µM
[7] = biological target: Cyclin-dependent kinase 2 (Homo sapiens) (UniProt P24941); details: at 1 µM
[8] = biological target: Cyclin-dependent kinase 2 (Homo sapiens) (UniProt P24941); details: at 0.1 µM; remark: listed apart in the source
[9] = biological target: Cyclin-dependent kinase 2 (Homo sapiens) (UniProt P24941); details: at 1 µM; remark: listed apart in the source
[10] = biological target: T1, CDK3/Cyclin E (Homo sapiens) (UniProt P24864+Q00526); details: at 0.1 µM
[11] = biological target: T1, CDK3/Cyclin E (Homo sapiens); details: at 1 µM
[12] = biological target: Cyclin-dependent kinase 4 (Homo sapiens) (UniProt P11802); details: at 0.1 µM
[13] = biological target: Cyclin-dependent kinase 4 (Homo sapiens) (UniProt P11802); details: at 1 µM
[14] = biological target: Cyclin-dependent kinase 5 (Homo sapiens) (UniProt Q00535); details: at 0.1 µM
[15] = biological target: Cyclin-dependent kinase 5 (Homo sapiens) (UniProt Q00535); details: at 1 µM
[16] = biological target: Cyclin-dependent kinase 6 (Homo sapiens) (UniProt Q00534); details: at 0.1 µM
[17] = biological target: Cyclin-dependent kinase 6 (Homo sapiens) (UniProt Q00534); details: at 1 µM
[18] = biological target: Dual specificity protein kinase CLK2 (Homo sapiens) (UniProt P49760); details: at 0.1 µM
[19] = biological target: Dual specificity protein kinase CLK2 (Homo sapiens) (UniProt P49760); details: at 1 µM
[20] = biological target: Dual specificity protein kinase CLK3 (Homo sapiens) (UniProt P49761); details: at 0.1 µM
Dual specificity protein kinase CLK3 (Homo sapiens), sequence (P49761 whole entry, looked up): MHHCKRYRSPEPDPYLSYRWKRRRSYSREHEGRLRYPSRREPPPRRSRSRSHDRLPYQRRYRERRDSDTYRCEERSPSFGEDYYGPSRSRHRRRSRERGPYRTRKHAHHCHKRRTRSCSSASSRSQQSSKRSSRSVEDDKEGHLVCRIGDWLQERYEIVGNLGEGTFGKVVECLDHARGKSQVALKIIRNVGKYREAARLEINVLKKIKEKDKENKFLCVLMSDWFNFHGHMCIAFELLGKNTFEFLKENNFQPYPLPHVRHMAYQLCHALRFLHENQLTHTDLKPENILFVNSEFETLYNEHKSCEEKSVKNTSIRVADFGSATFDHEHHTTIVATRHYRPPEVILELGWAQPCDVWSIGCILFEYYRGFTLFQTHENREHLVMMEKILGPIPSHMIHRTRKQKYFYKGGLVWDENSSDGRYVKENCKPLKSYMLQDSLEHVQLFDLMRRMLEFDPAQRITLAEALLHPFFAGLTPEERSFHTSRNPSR

Cyclin-dependent kinase 4 (Homo sapiens), sequence (P11802 whole entry): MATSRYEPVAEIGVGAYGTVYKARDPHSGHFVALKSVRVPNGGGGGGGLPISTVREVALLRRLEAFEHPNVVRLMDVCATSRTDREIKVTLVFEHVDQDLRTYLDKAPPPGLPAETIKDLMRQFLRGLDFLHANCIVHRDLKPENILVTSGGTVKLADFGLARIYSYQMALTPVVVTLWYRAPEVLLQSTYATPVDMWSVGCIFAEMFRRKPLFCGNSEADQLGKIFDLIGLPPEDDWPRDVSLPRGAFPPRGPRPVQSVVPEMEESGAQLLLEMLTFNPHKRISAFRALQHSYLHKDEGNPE
T1 sequence (P24864 whole entry, looked up): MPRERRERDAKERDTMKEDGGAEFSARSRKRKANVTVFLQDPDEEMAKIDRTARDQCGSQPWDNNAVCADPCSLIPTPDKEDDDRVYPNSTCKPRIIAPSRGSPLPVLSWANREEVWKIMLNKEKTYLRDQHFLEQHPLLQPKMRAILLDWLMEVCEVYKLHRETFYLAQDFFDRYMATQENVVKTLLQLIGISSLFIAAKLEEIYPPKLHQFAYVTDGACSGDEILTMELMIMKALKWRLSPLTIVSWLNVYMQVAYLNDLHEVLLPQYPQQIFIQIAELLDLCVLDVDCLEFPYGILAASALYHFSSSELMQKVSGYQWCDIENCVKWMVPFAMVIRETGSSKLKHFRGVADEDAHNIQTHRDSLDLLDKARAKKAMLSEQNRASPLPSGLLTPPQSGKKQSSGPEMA
T1 sequence (Q00526 whole entry, looked up): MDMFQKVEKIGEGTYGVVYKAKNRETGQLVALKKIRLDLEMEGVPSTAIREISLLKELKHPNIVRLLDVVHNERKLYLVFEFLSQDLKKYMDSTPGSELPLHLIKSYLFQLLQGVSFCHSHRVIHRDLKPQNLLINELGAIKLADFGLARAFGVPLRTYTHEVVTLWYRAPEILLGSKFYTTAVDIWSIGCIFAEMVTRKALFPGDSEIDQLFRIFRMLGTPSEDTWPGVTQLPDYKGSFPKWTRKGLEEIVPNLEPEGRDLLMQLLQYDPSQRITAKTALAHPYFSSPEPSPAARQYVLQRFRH
Casein kinase I isoform gamma-2 (Homo sapiens), sequence (P78368 whole entry, looked up, canonical isoform): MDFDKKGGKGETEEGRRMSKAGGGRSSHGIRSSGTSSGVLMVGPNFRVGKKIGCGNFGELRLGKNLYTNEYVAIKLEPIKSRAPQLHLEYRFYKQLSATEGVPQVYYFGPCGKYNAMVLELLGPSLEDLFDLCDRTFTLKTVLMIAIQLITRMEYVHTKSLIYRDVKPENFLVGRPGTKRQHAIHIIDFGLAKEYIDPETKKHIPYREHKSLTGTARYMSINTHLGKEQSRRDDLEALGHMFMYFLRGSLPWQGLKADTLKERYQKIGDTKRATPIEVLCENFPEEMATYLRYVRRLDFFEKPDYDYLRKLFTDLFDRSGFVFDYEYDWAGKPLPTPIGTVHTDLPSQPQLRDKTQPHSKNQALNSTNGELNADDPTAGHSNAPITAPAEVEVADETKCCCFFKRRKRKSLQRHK
Cyclin-dependent kinase 6 (Homo sapiens), sequence (Q00534 whole entry): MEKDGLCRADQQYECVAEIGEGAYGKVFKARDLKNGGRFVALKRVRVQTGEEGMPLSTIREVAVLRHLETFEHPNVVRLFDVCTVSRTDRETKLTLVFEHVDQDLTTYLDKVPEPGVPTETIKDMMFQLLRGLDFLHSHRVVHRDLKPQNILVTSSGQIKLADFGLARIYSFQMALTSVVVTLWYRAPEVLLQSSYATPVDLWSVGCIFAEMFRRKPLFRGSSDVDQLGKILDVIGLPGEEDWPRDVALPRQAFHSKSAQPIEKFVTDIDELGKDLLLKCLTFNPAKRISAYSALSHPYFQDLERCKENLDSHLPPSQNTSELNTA
Dual specificity protein kinase CLK2 (Homo sapiens), sequence (P49760 whole entry, looked up): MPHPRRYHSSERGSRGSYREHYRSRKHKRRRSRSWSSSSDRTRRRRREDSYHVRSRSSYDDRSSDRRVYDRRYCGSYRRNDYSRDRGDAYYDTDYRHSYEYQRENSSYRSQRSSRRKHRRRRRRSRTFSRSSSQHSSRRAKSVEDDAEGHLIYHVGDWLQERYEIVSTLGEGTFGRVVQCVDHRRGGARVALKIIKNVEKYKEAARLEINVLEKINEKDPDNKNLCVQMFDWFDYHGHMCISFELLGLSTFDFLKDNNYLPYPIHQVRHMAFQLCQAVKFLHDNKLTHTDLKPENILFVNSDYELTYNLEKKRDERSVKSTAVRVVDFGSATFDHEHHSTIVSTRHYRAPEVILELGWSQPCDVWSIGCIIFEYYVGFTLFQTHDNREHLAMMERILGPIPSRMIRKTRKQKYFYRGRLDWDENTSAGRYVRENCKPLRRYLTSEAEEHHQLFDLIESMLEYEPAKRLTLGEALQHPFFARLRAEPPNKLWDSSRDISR
Cyclin-dependent kinase 5 (Homo sapiens), sequence (Q00535 whole entry, looked up): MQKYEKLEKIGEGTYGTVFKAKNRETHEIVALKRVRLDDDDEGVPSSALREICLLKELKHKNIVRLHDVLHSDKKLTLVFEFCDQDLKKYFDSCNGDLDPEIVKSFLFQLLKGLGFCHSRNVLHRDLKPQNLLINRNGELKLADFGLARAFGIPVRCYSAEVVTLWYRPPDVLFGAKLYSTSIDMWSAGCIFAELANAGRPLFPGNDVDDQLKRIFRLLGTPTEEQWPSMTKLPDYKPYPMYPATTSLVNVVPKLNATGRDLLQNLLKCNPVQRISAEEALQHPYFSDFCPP
Casein kinase I isoform gamma-3 (Homo sapiens), sequence (Q9Y6M4 whole entry, looked up, canonical isoform): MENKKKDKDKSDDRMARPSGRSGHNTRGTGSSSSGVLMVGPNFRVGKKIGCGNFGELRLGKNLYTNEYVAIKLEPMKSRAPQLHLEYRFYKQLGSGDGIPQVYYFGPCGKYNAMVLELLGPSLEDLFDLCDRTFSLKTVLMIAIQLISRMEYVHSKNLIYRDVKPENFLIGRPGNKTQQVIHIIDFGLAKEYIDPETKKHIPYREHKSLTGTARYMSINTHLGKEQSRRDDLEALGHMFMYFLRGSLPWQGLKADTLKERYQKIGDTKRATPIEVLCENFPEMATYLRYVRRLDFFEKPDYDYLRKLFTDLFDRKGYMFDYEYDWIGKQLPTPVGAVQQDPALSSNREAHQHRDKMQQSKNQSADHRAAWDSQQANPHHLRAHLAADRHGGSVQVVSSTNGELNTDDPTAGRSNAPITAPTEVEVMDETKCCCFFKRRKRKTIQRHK
Cyclin-dependent kinase 1 (Homo sapiens), sequence (P06493 whole entry, looked up): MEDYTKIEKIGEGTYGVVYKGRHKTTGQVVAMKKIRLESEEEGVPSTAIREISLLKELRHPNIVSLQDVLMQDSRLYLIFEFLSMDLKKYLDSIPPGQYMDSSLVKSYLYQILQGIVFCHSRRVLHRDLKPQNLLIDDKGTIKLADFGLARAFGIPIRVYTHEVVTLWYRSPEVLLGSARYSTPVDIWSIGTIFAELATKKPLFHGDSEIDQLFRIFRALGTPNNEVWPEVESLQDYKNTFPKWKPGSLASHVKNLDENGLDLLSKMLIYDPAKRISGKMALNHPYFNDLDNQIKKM

| SMILES | inhibition [1] [%] | inhibition [2] [%] | inhibition [3] [%] | inhibition [4] [%] | inhibition [5] [%] | inhibition [6] [%] | inhibition [7] [%] | inhibition [8] [%] | inhibition [9] [%] | inhibition [10] [%] | inhibition [11] [%] | inhibition [12] [%] | inhibition [13] [%] | inhibition [14] [%] | inhibition [15] [%] | inhibition [16] [%] | inhibition [17] [%] | inhibition [18] [%] | inhibition [19] [%] | inhibition [20] [%] |
| --- | --- | --- | --- | --- | --- | --- | --- | --- | --- | --- | --- | --- | --- | --- | --- | --- | --- | --- | --- | --- |
| CN(C)CCCn1c(-c2nonc2N)nc2cnccc21 | 4.54 | 1.5 | 3.26 | 1.58 | 2.19 | 2.53 | -3.59 | 4.53 | 6.13 | 4.24 | -0.71 | 3.12 | 4.13 | 1.36 | 1.99 | -4.78 | 1.95 | 2.66 | 2.51 | 1.05 |
| CCn1c(-c2nonc2N)nc2c(C#CC(C)(C)O)nc(OCCNC)cc21 | 6.19 | 2.99 | 1.61 | 3.65 | 2.4 | 3.96 | 3.53 | 2.75 | 5.28 | -3.05 | -2.48 | 5.94 | 6.73 | 1.64 | 1.77 | -0.39 | -2.07 | 1.52 | 3.81 | -0.84 |
| Cc1ccc(C(=O)NC2CC2)cc1-c1ccc2[nH]ncc2c1 | -3.39 | -2.17 | -1.12 | 0.88 | 2.1 | 0.12 | 4.69 | -1.68 | 0.18 | -2.07 | 0.41 | -0.45 | 1.78 | 0.3 | 2.44 | -4.81 | -2.84 | -1 | 0.36 | -0.51 |
| CCOc1nccc2c1nc(-c1nonc1N)n2CC | 1.13 | 1.1 | 0.56 | 0.5 | 2.69 | 0.81 | 2.63 | 2.66 | 5.12 | 2.48 | -0.38 | 0.99 | 1.83 | 0.91 | 1.13 | -2.27 | 1.84 | 1.77 | 1.91 | 1.37 |
| COc1cccc(-n2ncc3c(N/N=C/c4ccc(S(C)(=O)=O)cc4)ncnc32)c1 | -0.73 | -4.22 | -2.43 | 26.2 | 64 | 32.1 | 68 | 7.18 | 41.6 | 4.38 | 20.8 | 0.01 | 20.4 | 21 | 59.2 | 0.78 | 25.6 | 8.7 | 18.4 | -0.53 |
| CN(C)c1cc2c(Nc3ccc4c(cnn4Cc4ccccc4)c3)ncnc2cn1 | 2.69 | 1.93 | 2.19 | 0.49 | 1.95 | 1.76 | 4.21 | 2.18 | 3.51 | 0.35 | -0.2 | 2.4 | 4.36 | 0.57 | 1.24 | -3.6 | -0.22 | 0.87 | -0.06 | 0.92 |
| CN(C)C(=O)O[C@H]1CN[C@H](C#Cc2cc3ncnc(Nc4ccc(OCc5cccc(F)c5)c(Cl)c4)c3s2)C1 | 1.66 | 1.79 | 0.71 | 0.08 | -0.52 | 1.13 | 1.7 | 3.08 | 3.18 | 0.39 | -2.05 | 1.82 | 1.04 | 0.51 | 0.96 | 2.1 | 4.47 | -0.97 | 0.42 | 1.51 |
| COC(=O)Nc1nc2cc(Oc3ccc(NC(=O)Nc4cccc(Br)c4)cc3)ccc2[nH]1 | 1.6 | -0.42 | 1.82 | 1.34 | 2.26 | 3.2 | -0.87 | 1.48 | 2.15 | 2.04 | -4.35 | 2.4 | 2.61 | 0.44 | 1.22 | -3.24 | 0.22 | 0.85 | 1.48 | 1.73 |
| Nc1ccc(C#Cc2cncnc2Nc2ccc(OCc3cccc(F)c3)c(Cl)c2)cc1 | 2.65 | 2.45 | 2.75 | 1.11 | 1.87 | 1.4 | 1.57 | 2.14 | 3.31 | -0.93 | -1.01 | 1.19 | 3.75 | 0.23 | 1.65 | -2.6 | 0.37 | 0.14 | -1.31 | 0.75 |
| CS(=O)(=O)CCNCc1nc(-c2ccc3ncnc(Nc4ccc(OCc5cccc(C(F)(F)F)c5)cc4)c3c2)cs1 | 1.13 | 0.51 | -0.03 | 2.33 | 2.13 | 1.96 | -0.45 | 1.42 | 0.41 | -1.59 | -0.52 | 4.15 | 3.83 | 0.46 | -0.01 | -2.37 | 3.31 | -2.75 | 1.02 | 0.04 |
| Cc1ccc2c(-c3ccnc(Nc4cccc(C(F)(F)F)c4)n3)c(-c3ccccc3)nn2n1 | 12 | 4.25 | 24.8 | 3.78 | 3.79 | 4.09 | 3.14 | 2.95 | 7.4 | -1.21 | -1.25 | 4.12 | 7.65 | 2.11 | 4.09 | -1.73 | 1.79 | -0.15 | 2.76 | 0.65 |
| CCCN1CCCC(c2ccc(Nc3nc(Nc4cc(F)ccc4C(N)=O)c4cc[nH]c4n3)c(OC)c2)C1 (stereo not given) | 78.6 | 44.3 | 83.5 | 0.12 | 2.76 | 2.13 | 10.8 | 3.57 | 8.67 | 4.8 | 0.01 | 3.53 | 12.1 | 0.43 | 5.92 | -2.09 | 8.41 | 67.3 | 93.8 | 4.01 |
| NS(=O)(=O)c1cccc(Nc2cc(-c3ccc(F)cc3)n[nH]2)c1 | 4.87 | 1.83 | 4.57 | 0.79 | 9.28 | 2.32 | 11.1 | 7.11 | 28.4 | 10.6 | 36.7 | 1.88 | 10 | 5.52 | 31.4 | 10.5 | 52.5 | 1.65 | 1 | 1.43 |
| NS(=O)(=O)c1ccc(NC=C2C(=O)Nc3ccc4ncsc4c32)cc1 | 19.5 | 6.11 | 26.3 | 40.7 | 69.5 | 89.1 | 109 | 74.3 | 76.7 | 69.4 | 97.8 | 46.4 | 71.3 | 68.2 | 74.7 | 52.8 | 77.7 | 28.3 | 80 | 3.57 |
| [O-][S+]1CCN(Cc2ccc(-c3ccc4ncnc(Nc5ccc(OCc6ccccc6)c(Cl)c5)c4c3)o2)CC1 | 1.66 | 0.73 | 4.22 | 1.22 | 1.4 | 2.81 | 2.09 | 0.43 | 1.73 | -1.53 | -1.44 | 0.13 | 3.22 | 0.19 | 0.51 | -0.89 | 0.14 | -0.72 | 0.49 | 0.43 |
| CC(C)c1ccc(Nc2nccc(-c3cnn4ncccc34)n2)cc1 | 24.9 | 1.13 | 13.6 | 21.5 | 64 | 19.8 | 78.7 | 22.8 | 64.5 | 1.82 | 39 | 9.51 | 39.5 | 12.7 | 51.4 | 3.4 | 19.4 | 14 | 65.3 | 3.13 |
| Nc1nccc(-c2c(-c3ccc(F)cc3)ncn2CCCN2CCOCC2)n1 | 4.12 | 3.31 | 6.54 | 0.36 | 2.84 | 1.82 | -4.06 | 2.73 | 2.71 | 4.59 | -2.47 | 3.06 | 2.9 | 0.16 | 0.47 | -2.14 | 0.98 | 0.47 | 0.74 | 1.31 |
| N#Cc1c(NC(=O)c2ccccc2F)sc2c1CCCC2 | -1.07 | -2.12 | -0.42 | 1.03 | 1.65 | -0.45 | 0.88 | -2.16 | -0.2 | -1.77 | -1.38 | -0.94 | 1.2 | 0.27 | 1.58 | -4.39 | -2.09 | -1.95 | -0.15 | -0.38 |
| NS(=O)(=O)c1ccc(N/N=C2\C(=O)Nc3ccc(Cl)cc32)cc1 | 3.33 | 1.35 | 3.48 | 8.41 | 42.5 | 46.7 | 102 | 58.5 | 80.5 | 40.8 | 83.7 | 6.36 | 28 | 18 | 61 | 15.3 | 56.7 | 0.8 | 2.45 | 1.72 |
| O=C1Nc2ccccc2/C1=C/Nc1ccc2[nH]c(=O)[nH]c2c1 | 7.61 | 3.84 | 7.65 | 1.63 | 8.12 | 2.91 | 7.88 | 3.74 | 12.8 | 5.68 | 8.57 | 3.34 | 11.3 | 3.13 | 24.1 | 18.1 | 59 | 6.03 | 30.4 | 1.23 |
| COC(=O)c1cncc(/C=C/c2c(C)cc(O)cc2C)c1 | 3.31 | 2.67 | 3.39 | 0.78 | 3.13 | 2.61 | 4.42 | 3.33 | 5.75 | 1.45 | -1.29 | 2.45 | 3.9 | 1.02 | 3.28 | 4.33 | 4.14 | -0.85 | 2.84 | 2.11 |
| CCS(=O)(=O)c1ccc(OC)c(Nc2nccc(N(C)c3ccc4c(C)n[nH]c4c3)n2)c1 | 4.44 | 3.36 | 3.45 | 0.39 | 1.28 | 1.59 | 3.06 | 2.45 | 3.56 | 0.61 | -2.55 | 3.02 | 4.42 | 0.13 | 0.33 | -0.16 | -1.74 | 0.8 | 0.04 | 1.1 |
| O=C1Nc2ccc(-c3cccnc3)cc2C1=Cc1cc(Br)c(O)c(Br)c1 | 4.44 | 3.31 | 3.74 | -0.12 | 1.23 | 2.18 | 1.15 | 3.46 | 5.04 | 0.27 | 2.98 | 3.31 | 3.8 | 1.01 | 1.79 | 5.85 | 6.68 | 32.2 | 84.6 | 7.23 |
| COc1ccc2ncnc(Nc3ccc(OCc4ccccc4)cc3)c2c1 | 2.03 | -0.66 | 1.41 | 0.67 | 1.75 | 1.36 | -4.84 | 0.4 | 1.13 | 1.69 | -1.97 | 0.76 | 0.15 | 0.36 | 0.72 | -0.31 | 1.08 | 1.07 | 0.25 | 0.35 |
| COc1cc2ncnc(Nc3ccc(C)c(O)c3)c2cc1OC | 4.75 | 1.97 | 4.02 | 0.59 | 4.09 | 1.34 | 1.09 | 4.69 | 6.24 | 4.08 | -1.71 | 4.46 | 6.21 | 0.92 | 2.99 | -0.81 | 4.49 | 1.85 | 0.29 | 1.39 |
| CN1CCN(C(=O)c2ccc(NC(=O)Nc3ccc(N(C)c4ccnc(Nc5ccc(CS(C)(=O)=O)cc5)n4)cc3)cc2)CC1 | 1.64 | 1.17 | 1.29 | 2.37 | 5.28 | 4.51 | 10.8 | 0.96 | 5.93 | -1.55 | 2.12 | 2.05 | 5.68 | 1.54 | 8.48 | -6.28 | 3.8 | 0.17 | 3.57 | 0.18 |
